Results as given in the supplement of paper PMC8975748.
Where a name gives a salt, the structure may show the parent alone.

Each compound was assayed on Saccharomyces cerevisiae BY4741 SeMeCo community (assay: z-score of subpopulation abundance vs DMSO median, subpopulation auxotrophic for HL; higher = larger share of this subpopulation than in DMSO controls). Settings: 10 µM; 24 h; SM minimal medium; subpopulation (auxotrophy): HL.
Experimental: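 Fluorescent four-plasmid SeMeCo (self-establishing metabolically cooperating S. cerevisiae BY4741 community; plasmids pH-mRuby2, pL-mWasabi, pU-eCFP, pM-TagRFP657) was grown 24 h in minimal SM medium with each Selleck FDA-approved drug at 10 µM in 384-well plates. Cells were fixed and imaged by high-content confocal microscopy. For each auxotrophic subpopulation (and the prototroph), a z-score gives the deviation from the DMSO vehicle-control population median.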

Which “z-score of subpopulation abundance” value does the source give for CCOC(=O)c1c(CSc2ccccc2)n(C)c2cc(Br)c(O)c(CN(C)C)c12 [Arbidol HCl] here?
Its value is -0.66.

With Cc1ccc(S(=O)(=O)NC(=O)NN2CC3CCCC3C2)cc1 (stereo not given) [Gliclazide] as the compound, how does the “z-score of subpopulation abundance” value read?
Its value is 0.12.

For CCN1CCC[C@H]1CNC(=O)c1cc(S(N)(=O)=O)ccc1OC [Levosulpiride], which “z-score of subpopulation abundance” value is on record?
Its value is -0.21.

With COc1ccc2cc([C@H](C)C(=O)O)ccc2c1 [Naproxen] as the compound, how does the “z-score of subpopulation abundance” value read?
The value was 0.23.

Which “z-score of subpopulation abundance” value does the source give for O=C(O)Cc1ccccc1Nc1c(Cl)cccc1Cl [Diclofenac Diethylamine] here?
Its value is -1.1.

Which “z-score of subpopulation abundance” value does the source give for C=CC(C)(O)CCC=C(C)C (stereo not given) [Linalool] here?
The value was -0.47.

Cc1onc(-c2ccccc2Cl)c1C(=O)N[C@@H]1C(=O)N2[C@@H]1SC(C)(C)[C@@H]2C(=O)O [Cloxacillin Sodium] was tested. Which “z-score of subpopulation abundance” value did it give?
The value was -0.33.

Which “z-score of subpopulation abundance” value does the source give for O=C1CCc2cc(OCCCCc3nnnn3C3CCCCC3)ccc2N1 [Cilostazol] here?
The value was -0.05.

Which “z-score of subpopulation abundance” value does the source give for N#CC(c1ccc(Cl)cc1)c1c(Cl)cc(-n2ncc(=O)[nH]c2=O)cc1Cl (stereo not given) [Diclazuril] here?
The value was -0.28.

Which “z-score of subpopulation abundance” value does the source give for C[C@H]1COc2c(N3CCN(C)CC3)c(F)cc3c(=O)c(C(=O)O)cn1c23 [Levofloxacin] here?
The value was -0.59.

CCCCCCCCCC(=O)NC1C(Oc2c3cc4cc2Oc2ccc(cc2Cl)C(OC2OC(CO)C(O)C(O)C2NC(C)=O)C2NC(=O)C(NC(=O)C4NC(=O)C4NC(=O)C(Cc5ccc(c(Cl)c5)O3)NC(=O)C(N)c3ccc(O)c(c3)Oc3cc(O)cc4c3)c3ccc(O)c(c3)-c3c(OC4OC(CO)C(O)C(O)C4O)cc(O)cc3C(C(=O)O)NC2=O)OC(CO)C(O)C1O (stereo not given) [Teicoplanin] was tested. Which “z-score of subpopulation abundance” value did it give?
Its value is 1.01.

With Nc1nc2[nH]cc(CCc3ccc(C(=O)N[C@@H](CCC(=O)O)C(=O)O)cc3)c2c(=O)[nH]1 [Pemetrexed] as the compound, how does the “z-score of subpopulation abundance” value read?
The value was 2.81.

CCNC(=O)[C@@H]1CCCN1C(=O)[C@H](CCCNC(=N)N)NC(=O)[C@H](CC(C)C)NC(=O)[C@@H](CC(C)C)NC(=O)[C@H](Cc1ccc(O)cc1)NC(=O)[C@H](CO)NC(=O)[C@H](Cc1c[nH]c2ccccc12)NC(=O)[C@H](Cc1c[nH]cn1)NC(=O)[C@@H]1CCC(=O)N1 [Leuprolide Acetate] was tested. Which “z-score of subpopulation abundance” value did it give?
The value was 0.14.

With O=C(c1ccccc1)c1ccc2n1CCC2C(=O)O (stereo not given) [Ketorolac] as the compound, how does the “z-score of subpopulation abundance” value read?
Its value is 0.33.

With CNCC[C@@H](Oc1ccccc1C)c1ccccc1 [Atomoxetine HCl] as the compound, how does the “z-score of subpopulation abundance” value read?
The value was -0.43.

CC(=O)OCC1=C(C(=O)O)N2C(=O)[C@@H](NC(=O)Cc3cccs3)[C@H]2SC1 [Cephalothin] was tested. Which “z-score of subpopulation abundance” value did it give?
The value was -0.42.

Cc1nnc(SCC2=C(C(=O)O)N3C(=O)[C@@H](NC(=O)Cn4cnnn4)[C@H]3SC2)s1 [Cefazolin Sodium] was tested. Which “z-score of subpopulation abundance” value did it give?
Its value is 1.09.

With CS(=O)(=O)c1ccc([C@@H](O)[C@@H](CF)NC(=O)C(Cl)Cl)cc1 [Florfenicol] as the compound, how does the “z-score of subpopulation abundance” value read?
The value was -0.56.

Nc1nc2c(ncn2COCCO)c(=O)[nH]1 [Aciclovir] was tested. Which “z-score of subpopulation abundance” value did it give?
Its value is -0.76.

For CC(NCCC(c1ccccc1)c1ccccc1)c1ccccc1 (stereo not given) [Fendiline hydrochloride], which “z-score of subpopulation abundance” value is on record?
The value was -0.41.

CN1C2CCCC1CC(NC(=O)c1nn(C)c3ccccc13)C2 (stereo not given) [Granisetron] was tested. Which “z-score of subpopulation abundance” value did it give?
The value was -1.17.

How did the “z-score of subpopulation abundance” value turn out when CCn1cc(C(=O)O)c(=O)c2cc(F)c(N3CCNCC3)nc21 [Enoxacin Sesquihydrate] was run?
The value was -0.59.

For CC(C)Cc1ccc(C(C)C(=O)O)cc1 (stereo not given) [Ibuprofen], which “z-score of subpopulation abundance” value is on record?
Its value is -0.54.

For CC1(C)S[C@@H]2[C@H](NC(=O)Cc3ccccc3)C(=O)N2[C@H]1C(=O)O [Benzathine penicilline], which “z-score of subpopulation abundance” value is on record?
The value was -0.03.

Which “z-score of subpopulation abundance” value does the source give for Cc1cc(O)c(C(=O)N[C@@H](C(=O)N[C@@H]2C(=O)N3C(C(=O)O)=C(CSc4nnnn4C)CS[C@H]23)c2ccc(O)cc2)cn1 [Cefpiramide sodium] here?
Its value is 0.18.

With OC[C@H]1O[C@H](OCC2O[C@@H](O)[C@H](O)[C@@H](O)[C@@H]2O)[C@H](O)[C@@H](O)[C@H]1O (stereo not given in full) [Melibiose] as the compound, how does the “z-score of subpopulation abundance” value read?
The value was 0.32.

With CO/N=C(\C(=O)N[C@@H]1C(=O)N2C(C(=O)O)=C(COC(C)=O)CS[C@H]12)c1csc(N)n1 [Cefotaxime sodium] as the compound, how does the “z-score of subpopulation abundance” value read?
The value was -0.46.

Which “z-score of subpopulation abundance” value does the source give for CN(C)CCC=C1c2ccccc2C=Cc2ccccc21 [Cyclobenzaprine HCl] here?
The value was -0.13.

How did the “z-score of subpopulation abundance” value turn out when CN(C)c1cc(NC(=O)CNC(C)(C)C)c(O)c2c1CC1CC3C(N(C)C)C(=O)C(C(N)=O)=C(O)C3(O)C(=O)C1=C2O (stereo not given) [Tigecycline] was run?
The value was -0.79.

How did the “z-score of subpopulation abundance” value turn out when COc1ccccc1N1CCN(CCCNc2cc(=O)n(C)c(=O)n2C)CC1 [Urapidil HCl] was run?
Its value is -0.53.

Which “z-score of subpopulation abundance” value does the source give for C#CCN(C)Cc1ccccc1 [Pargyline hydrochloride] here?
Its value is -0.44.

With CN1CC(=O)N2[C@H](c3ccc4c(c3)OCO4)c3[nH]c4ccccc4c3C[C@@H]2C1=O [Tadalafil] as the compound, how does the “z-score of subpopulation abundance” value read?
Its value is 1.24.

With Cn1nnc(-c2ccc(-c3ccc(N4C[C@H](COP(=O)(O)O)OC4=O)cc3F)cn2)n1 [Tedizolid Phosphate] as the compound, how does the “z-score of subpopulation abundance” value read?
The value was -0.86.

How did the “z-score of subpopulation abundance” value turn out when CC(C)(C)CC(C)(C)c1ccc(OCCOCC[N+](C)(C)Cc2ccccc2)cc1 [Benzethonium Chloride] was run?
Its value is -0.38.

Which “z-score of subpopulation abundance” value does the source give for O=c1ccc2ccc(OCCCCN3CCN(c4cccc5sccc45)CC3)cc2[nH]1 [Brexpiprazole] here?
Its value is -0.02.

Which “z-score of subpopulation abundance” value does the source give for O=C(N[C@H](CO)[C@H](O)c1ccc([N+](=O)[O-])cc1)C(Cl)Cl [Chloramphenicol] here?
The value was 0.18.

How did the “z-score of subpopulation abundance” value turn out when Cc1cc(C)nc(NS(=O)(=O)c2ccc(N)cc2)n1 [Sulfamethazine Sodium Salt] was run?
The value was -0.24.

For O=C1Nc2ccccc2C1=O [Isatin], which “z-score of subpopulation abundance” value is on record?
The value was -0.64.

Which “z-score of subpopulation abundance” value does the source give for CCOc1cc(N)c(Cl)cc1C(=O)NCC1CN(Cc2ccc(F)cc2)CCO1 (stereo not given) [Mosapride Citrate] here?
The value was 0.35.

COC(=O)C1=C(C)NC(C)=C(C(=O)OCC(C)C)C1c1ccccc1[N+](=O)[O-] (stereo not given) [Nisoldipine] was tested. Which “z-score of subpopulation abundance” value did it give?
The value was 0.67.
